GALC G270D up: galactocerebrosidase G270D activity enhancement, cell-based; hit rate 0.1% among 45,000; Potency, µM (doses to about 57.5 µM), most hits filed as activators; 145M-Twi-hGALC-G270D cells (Twitcher mouse brain line with human GALC G270D), HMU-beta-Gal fluorescence, 48 h; P54803; note: 0% is about no effect; nearly all actives have a fitted effect of over 65% in size
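Live 145M-Twi cells (Twitcher mouse brain-derived, GALC-null) stably expressing human GALC-G270D, with a wild-type GALC line, were compound-treated. Residual GALC activity was then read as fluorescence from 0.1 mM final HMU-β-gal at pH 5.2; higher signal means activation.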
PMP22 txn: modulators of PMP22 gene transcription in S16 Schwann cells. Potency, µM (top dose mostly 57.5 µM), for the others: at the highest dose activity change, negative = inhibition, actives largely listed as inhibitors. S16 Pmp22-F2sN Schwann cells, FLuc/NLuc coincidence luminescence, 24 h. hit rate 2% among 43,000; active = clear falling dose curves in both reporters; inconclusive = both reporters move, but less clearly or upward; inactive = either reporter flat; the % is the NLuc reporter signal; note: % is set by controls: 0 for no effect and ±100 for the full control effect
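S16 Schwann cells carrying FLuc/NLuc coincidence reporter in the Pmp22 3' UTR treated with compound 24 h at 37C; FLuc then NLuc luminescence read sequentially by dual-luciferase reagents.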
NTMT1 inh: blocks human N-terminal methyltransferase 1 activity | Q9BV86 | NTMT1 MTase-Glo SAH luminescence, purified enzyme | Potency, µM (titrated, usually from 114 µM), inactives show at the top dose activity change, negative = inhibition, hits mostly inhibitors | hit rate 2.5% among 59,000;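 note: plate controls were DMSO vehicle for no effect and no enzyme for full effect; nearly all actives have a fitted effect of over 65% in size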
Target sequence (Q9BV86 whole entry, looked up): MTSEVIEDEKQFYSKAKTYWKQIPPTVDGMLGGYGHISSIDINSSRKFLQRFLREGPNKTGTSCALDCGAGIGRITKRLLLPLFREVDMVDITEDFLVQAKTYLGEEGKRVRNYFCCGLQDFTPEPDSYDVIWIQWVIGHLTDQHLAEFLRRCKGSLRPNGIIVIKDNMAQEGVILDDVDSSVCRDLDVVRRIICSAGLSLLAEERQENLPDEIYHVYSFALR
mTORC1 inh: reduces mTORC1 signaling in Tsc2 and p53 null MEF cells; Tsc2-/- p53-/- MEF, phospho-rpS6 immunofluorescence/PI, 24 h; Potency, µM (doses to about 38.3 µM), for inactives: top-dose activity change, negative = inhibition, usual class: inhibitors; hit rate 0.78% among 44,000; AID 493208;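 note: plate controls were DMSO for no effect and rapamycin for full effect; nearly all actives have a fitted effect of over 50% in size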
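Plate MEFs (Tsc2-/-, p53-/-, empty vector) in DMEM/10% FBS; after 24 h add compound, incubate 24 h at 37 degree Celsius; fix in PFA/TX-100, block, stain phospho-rpS6 and 10 uM PI; scan at 488 nm; report % positive cells.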
S16 viability: S16 Schwann cell cytotoxicity; S16 Pmp22-F2sN Schwann cells (luciferase reporters placed in the Pmp22 gene) viability, CellTiter-Glo, 24 h; hit rate 0.48% among 43,000; Potency, µM (doses to about 57.5 µM), for the others: top-dose activity change, negative = cytotoxicity, most hits filed as cytotoxic; note: % is set by controls: 0 for no effect and ±100 for the full control effect; nearly all actives have a fitted effect of over 65% in size
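S16 Schwann cells carrying the Pmp22-F2sN reporter, seeded in 1536-well format, were exposed to library compounds for 24 h at 37C. Viability was read as CellTiter-Glo luminescence after 15 min at room temperature.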
SKOV3 invasion: blocks SKOV3ip1 adhesion and invasion in omental model | Potency, µM (series often up to 45.8 µM), inactives show at the highest dose activity change, negative = inhibition, usual class: inhibitors | SKOV3ip1-GFP adhesion/invasion on 3D omental model, fluorescence | hit rate 0.1% among 46,000 | AID 1963576;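 note: plate controls were DMSO wells for no effect and tomatine positive control wells for full effect; nearly all actives have a fitted effect of over 65% in size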
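qHTS, 4-pt dose (0.36-46 umol/L); SKOV3ip1-GFP, 1,200 cells/well, no FBS; primary omental fibroblast/mesothelial co-culture 48 h pre-grown; 2 h RT + 16 h 37 C; PBS wash, 4% PFA; GFP count 488/509 nm.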
Starred values were filed as active, the others as inactive; i = inactive; ? = inconclusive; . = no result shown; ! = a repeat was not active; [ ] = dose if it differs, or a comment. The list is not random: actives were taken first. Their share in the collection is about 3.6%. Unless noted, calls come from the whole dose curve; as a rule, active = well fitted curve in the direction sought with a large enough effect; inconclusive = small, poorly fitted or top-dose-only effect, or another doubt; inactive = no such curve, though single readings can be large; an effect the other way counts as inactive or inconclusive. Potency is the fitted concentration of half-maximal effect.

SMILES	GALC G270D up	PMP22 txn	NTMT1 inh	mTORC1 inh	S16 viability	SKOV3 invasion
C=C1/C(=C/C=C2\CCCC3(C)[C@@H]([C@H](C)/C=C/C=C/C(O)(CC)CC)CC[C@@H]23)C[C@@H](O)C[C@@H]1O (stereo not given in full)	.	.	-9%	.	.	.
O=C(O)c1ccc(-n2cccc2/C=C2\SC(=O)N(Cc3ccc(F)cc3)C2=O)cc1	.	.	79µM*	.	.	.
O=C(O)/C(S)=C/c1ccc(I)cc1	.	.	79µM*	.	.	.
CCCCNc1ncc2c(-c3ccc(CN4CCN(C)CC4)cc3)cn(C3CCC(O)CC3)c2n1 (stereo not given)	.	.	79µM*!	.	.	.
Cc1oc(-c2cccc(Cl)c2)nc1CN1CCC(C(=O)NCCc2ccc(Cl)cc2)CC1	i	-22%	-8%	0%	22%	2%
CCN1CCN(Cc2ccc(-c3cc4c(N[C@H](C)c5ccccc5)ncnc4[nH]3)cc2)CC1	.	.	22µM*	.	.	3%
COc1cc(C(=O)O)ccc1NC(=O)[C@@H]1N[C@@H](CC(C)(C)C)[C@](C#N)(c2ccc(Cl)cc2F)[C@H]1c1cccc(Cl)c1F	.	.	11µM*	.	.	.
FC(F)(F)c1ccccc1-c1nc(NCc2ccc(C3CCCCC3)cc2)c2ccccc2n1	.	.	9%	.	.	.
Cc1ccc(OCCn2c(CCNC(=O)c3ccc4cc[nH]c4c3)nc3ccccc32)cc1	.	.	6%	.	.	.
FC(F)(F)c1cccc(N2CCN(c3ncnc4c3nc3n4CCCC3)CC2)c1	i	13µM*	-4%	0%	?	3%
CC(C)N(CCCNC(=O)Nc1ccc(C(C)(C)C)cc1)C[C@H]1O[C@@H](n2ccc3c(N)ncnc32)[C@H](O)[C@@H]1O	.	.	13%[12.6 µM]	.	.	.
N#Cc1ccc(-c2ccc(CNc3ccc(N4CCC(C(F)(F)F)CC4)cc3)o2)cc1	.	.	-1%	.	.	.
Cc1ccc2[nH]c(=O)c3cc(C(=O)NCCCN4CCC(C)CC4)sc3c2c1	i	?	?	3.3µM*	?	?
O=C(CCS(=O)(=O)c1ccccc1)N(Cc1cccnc1)c1nc2ccc(F)cc2s1	i	11µM*	-9%	?	4.5µM*	?
N#Cc1nc(NCCO)nc(Nc2ccccc2)n1	.	.	3%	.	.	.
CCN1CCN(CCCNC(=O)c2cc3c(s2)-c2c(C)cccc2OC3)CC1	i	?	?	?	25µM*	-5%
CN1CCN(Cc2ccc(-c3cnc4[nH]cc(-c5ccc6[nH]ccc6c5)c4c3)cc2)CC1	.	.	20µM*	.	.	.
c1nc2nc(Nc3ccc(N4CCOCC4)cc3)nc(NC3CCCCC3)c2[nH]1	.	.	40µM*!	.	.	-4%
Fc1ccccc1-c1nc2ccn(Cc3ccc(-c4ccc(C(F)(F)F)cc4C(F)(F)F)nn3)cc-2n1	.	.	18%[57.5 µM]	.	.	.
O=C(O)c1sc2c(c1-c1nc3ccccc3s1)CCNC2	.	.	17%	.	.	.
COc1ccc(OC)c(NC(=O)Cn2ccn(-c3ccc(F)cc3)c(=O)c2=O)c1	i	0%	89µM*	-2%	8%	3%
NCc1ccc(OCCCc2sc(-c3ccc4c(c3)/C(=N/Nc3nc5ccccc5s3)CCC4)nc2C(=O)O)cc1	.	.	40µM*!	.	.	.
CC(C)N(CCCNC(=O)Nc1ccc(C(C)(C)C)cc1)C[C@H]1O[C@@H](n2cc(Br)c3c(N)ncnc32)[C@H](O)[C@@H]1O	.	.	8.9µM*	.	.	.
CC(C)(O)C(=O)N1CCN(c2ccc(C(F)(F)F)c(C3=C(c4c[nH]c5ccccc45)C(=O)NC3=O)c2)CC1	.	.	11µM*	.	.	.
C[n+]1c2cc(N)ccc2cc2ccc(N)cc21 (tested in a mixture with another compound)	i	.	40µM*	.	.	.
SMILES	GALC G270D up	PMP22 txn	NTMT1 inh	mTORC1 inh	S16 viability	SKOV3 invasion
COc1ccc2c(c1)C=C1Cn3c-2c(C2CCCCC2)c2ccc(cc23)C(=O)NS(=O)(=O)N(C)CCOCCN(C)C1=O	.	.	45µM*	.	.	.
Cn1ccc2cc3c(cc21)CCN3C(=O)Nc1cccnc1	i	.	79µM*!	.	.	15%
CCC(=O)C1=C(c2ccc(F)cc2)N(C(=O)CC)n2cnnc2S1	i	?	-25%	12µM*	?	i
Nc1nc(NCCNc2ncc(-n3ccnc3)c(-c3ccc(Cl)cc3Cl)n2)ccc1[N+](=O)[O-]	.	.	11%	.	.	-7%
Nc1ncnc2nc(-c3ccc(N4CCOCC4)nc3)cc(-c3cccc(Br)c3)c12	.	.	1.1µM*	.	.	-1%
C(=C\c1cccs1)/c1cccnc1	.	.	-4%	.	.	.
CCOC(=O)N1CCN(Cc2nc3cc(NC(=O)c4ccc(OC)cc4)ccc3n2C(C)C)CC1	i	?	15%	?	-19%	-17%
